Test results reported in the supplement of paper PMC3334620.
The full ranking holds about 33,000 sequences; the median of “E-score (-0.5 to 0.5)” is about -0.041, and the highest 2% start at about 0.37. The sample as a whole holds a higher share of the highest values than the screen did.

Each sequence was assayed against T1, Ecm22 (UniProt Q05958) (assay: PBM E-score (8-mer binding enrichment) (E-score (-0.5 to 0.5)); higher = stronger / more preferred TF binding). Details: protein concentration: 200 nM; construct: GST-full length.
T1 sequence: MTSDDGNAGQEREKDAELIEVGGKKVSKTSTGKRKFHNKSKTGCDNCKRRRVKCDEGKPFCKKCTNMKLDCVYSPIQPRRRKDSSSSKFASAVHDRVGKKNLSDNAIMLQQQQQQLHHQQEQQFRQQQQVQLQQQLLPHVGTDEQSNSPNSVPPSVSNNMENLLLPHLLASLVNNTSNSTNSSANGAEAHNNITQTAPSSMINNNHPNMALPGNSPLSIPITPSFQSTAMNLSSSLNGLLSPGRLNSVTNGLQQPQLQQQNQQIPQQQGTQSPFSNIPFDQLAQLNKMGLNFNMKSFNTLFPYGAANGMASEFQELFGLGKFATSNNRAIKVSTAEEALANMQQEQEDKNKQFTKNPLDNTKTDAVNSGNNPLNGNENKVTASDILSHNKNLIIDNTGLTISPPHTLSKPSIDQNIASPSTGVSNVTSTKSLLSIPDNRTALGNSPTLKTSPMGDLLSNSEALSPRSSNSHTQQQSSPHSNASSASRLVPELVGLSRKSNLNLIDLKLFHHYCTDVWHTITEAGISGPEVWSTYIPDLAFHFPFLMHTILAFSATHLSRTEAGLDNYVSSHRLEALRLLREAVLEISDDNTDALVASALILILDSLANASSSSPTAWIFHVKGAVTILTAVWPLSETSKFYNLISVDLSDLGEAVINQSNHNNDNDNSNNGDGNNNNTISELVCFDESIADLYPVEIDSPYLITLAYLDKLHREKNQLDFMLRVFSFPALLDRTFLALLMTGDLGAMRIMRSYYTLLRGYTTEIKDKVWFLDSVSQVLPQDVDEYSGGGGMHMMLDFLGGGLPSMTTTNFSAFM
Method: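 Universal 'all 10-mer' protein binding microarrays (Agilent AMADID 015681) probed with GST-tagged S. cerevisiae TFs (full-length or DBD) made by in vitro transcription/translation (PURExpress), about 100-200 nM. Bound TF was detected with fluorescent anti-GST. Each ungapped 8-mer (which stands for itself and its reverse complement) is scored by the PBM enrichment score (E-score), a modified Wilcoxon-Mann-Whitney statistic from -0.5 to +0.5, computed with the Universal PBM Analysis Suite. Scale: above 0.35 generally sequence-specific binding.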

Sequence	PBM E-score
CGTTCAAC	0.377
CCGCAACG	0.377
ACAAATTC	0.0192
ACTGGGTA	0.0533
ATTCCGAC	-0.0388
CTCTCCGC	-0.147
AGTACGAC	0.443
CTTCTTCA	-0.341
AACCGAAA	0.235
CCTTGAAA	-0.0768
CCGACCAA	0.105
CCGTTTAG	0.433
GTCGTAAC	0.397
GTCTGGTA	0.00642
CCACCCGC	-0.0883
GCCCGGCC	-0.229
ACCTAAAT	0.112
CGTAGCGA	0.382
GGTTCCAC	-0.237
GCCGTAAA	0.366
ACACGAGC	0.275
ACACGACT	0.117
TATATCGA	0.131
ACTCGGAT	0.318
AAGGCGCA	-0.0313

Sequence	PBM E-score
CAATTCGC	0.0698
AACTCGTG	0.228
CGTTTGGC	0.394
AGTACGGA	0.288
CAGCTGCA	-0.385
CTCGTAAC	0.428
ACCGTCTG	-0.112
CACGACTC	0.0577
AAACGATA	0.435
GAAATCTC	0.129
GTCGCAGA	0.123
CGTTAAGC	0.4
ACGAGTCG	0.384
CTCGCTTA	0.41
CTGACGCA	-0.319
CCGTACAG	0.388
AAGCGCAC	0.0929
CCTAAACA	-0.149
ATCGACTG	0.076
AACGGTTA	0.27
GGAAACGA	0.426
ACGTACGA	0.441
CCGTAGCA	0.165
ACATTCGT	0.37
CACGATGG	0.0647

Sequence	PBM E-score
ACGAGTCA	0.219
ACCGACGG	0.196
CGTTCAAA	0.361
ATGCGAGA	0.302
CGCTAACA	0.0557
ATTAACGG	0.226
AGACTCAC	-0.22
TCTCGTCA	0.0737
ACCGTACT	0.285
CGCTAAGA	0.149
ACACGAAA	0.224
CAAAACGA	0.278
CCCGTCCG	-0.309
GGTTACTA	-0.123
GCCTCGAA	0.0731
CCCCGCCA	0.0635
CACTGTCG	0.109
GTGACAGA	-0.0918
GACCCGTA	0.24
CATGCAAC	0.0872
CAGAACGG	0.075
GAATACGA	0.432
AAGGACGT	0.0897
ACGACCGA	0.394
AGGTATAT	-0.117

Sequence	PBM E-score
CGTATCAC	0.365
CTAATGAG	-0.0357
CAACTCTC	-0.11
CACTCTCG	0.174
CGTACATC	0.353
CACGTAGA	-0.0914
CCGGTTAA	0.132
AAAACGAC	0.363
CCTCGGGC	0.0916
ACTGTGAG	-0.105
ACGAGCGG	0.386
AACGTCGG	0.17
CGTTTATC	0.42
TCGTAGCA	0.419
AGAGGGAT	-0.0615
ACGACCAA	0.371
CGGCCGTA	0.34
ATTCTATA	-0.00057
GACGAGGA	0.175
CGACTGAG	0.0682
GGTACCAC	-0.137
TAACCGTA	0.375
ATACGGGC	0.413
AGTTGAAC	0.0747
CCATACGC	0.218

Sequence	PBM E-score
ATACGGCA	0.404
ACGTACAA	0.298
CCCTTCCC	-0.234
GAACGAGC	0.483
AGAGGGTA	-0.0925
GTCCGTCA	-0.131
ATCGCTTA	0.327
CATTCGCA	0.0842
CCCGTATA	0.471
GCGTAGAA	-0.0103
TCGCATAA	0.388
GTCGCTTA	0.37
GATCCACA	-0.13
ACGACAAG	0.334
ACATTCGG	0.0251
CCGGTAAG	0.0008
GAGTATAC	0.286
GGCAACGA	0.417
CGGGAATA	0.0624
ACATACGG	0.321
ACTCAGTC	-0.147
ATTCCCAG	-0.0258
GCCCGTAC	0.396
GCTTACAA	-0.144
TAGTCAGA	-0.276

Sequence	PBM E-score
ATGCAAAG	0.0339
AGGCTCCA	-0.369
CGGTCGGA	0.0409
AAGGTGTA	-0.0872
GTAGCAAA	0.0111
CCGAGGGA	-0.0341
CTTCGTGC	0.0216
GTACGGCA	0.395
TATGCAGA	0.0611
CAGAACGC	-0.0854
TCAACTGA	-0.205
GTTAAACA	0.00429
GCGTATAC	0.406
GTTTCGTA	0.44
AGTACAGC	-0.113
CTTACGAA	0.391
AAGTCGTC	0.139
ATCGTAGG	0.144
CCTGTACG	0.4
CGTTGTGC	0.116
ACACATTA	0.031
AACGAGCT	0.445
GTCGTACA	0.484
ATTTATAA	0.0523
GGTATACC	0.0922

Sequence	PBM E-score
GTCTCGAA	-0.00716
ATAGTATG	0.0828
AAGCTCGA	0.0757
TGCACAAA	-0.22
ATACGAGA	0.484
CACCAATA	-0.0897
AATAGTTG	-0.116
GTACGACA	0.48
CAAAAGGG	-0.181
AGTACAGA	0.0225
TGTAAACA	-0.0145
ATCTGCGG	-0.00985
AGTATAGA	0.16
CCCTGACC	-0.0114
ACATTTGA	-0.158
CCTTTAAG	-0.259
CCGTACGG	0.378
CAAGTATG	-0.112
CTATTCGA	0.0817
AGCTAACA	-0.248
GCGCGACC	0.173
GTGTCGTA	0.445
GACGTAAC	-0.079
CGTCGTAG	0.406
ACGTATAG	0.403

Sequence	PBM E-score
CGCATGCG	0.0792
GTTAAGCA	-0.0308
CCCCGAAC	-0.0375
ACGAGGAG	0.349
AATACCGT	0.197
CGGATCTA	0.0938
GCGAGTAA	0.114
TTCCACAA	-0.0103
CTGAACGA	0.456
AGTACCAC	0.0416
ACGATCTA	0.22
AGGAGCTA	-0.138
ACGGAACG	0.442
GCCCGTCC	-0.279
ACACTGCG	0.0708
ACGTTCAA	0.188
TGGCGTAA	0.0429
CCATCGTC	0.00759
CGGGTACG	0.452
CCCGTTAA	0.256
AACGTCGA	0.178
ACGCTCAA	0.0449
AAGCTCGC	0.297
AATGGCTG	-0.124
ATCGTGCG	0.228

Sequence	PBM E-score
ATATGGAT	0.133
TCGAGCCA	-0.126
CAACGAAG	0.277
ACCCGTAA	0.179
GGACGTAC	0.126
ACTGTACG	0.42
CACGATAA	0.00212
CGCGTAAG	0.165
CGGTAAAA	0.228
GGTATACA	-0.21
AAAGGCTT	-0.177
AACGAAGC	0.437
ACGAGGAA	0.375
CCATCTCG	0.105
AGGTGAAC	0.0634
GGCTAGTA	-0.00889
CACGAGGA	0.196
CAGATTTA	0.156
ATAGCTCC	-0.169
CACGTATC	0.132
CACCCCCG	-0.2
CAGGAACA	-0.0447
CCGACGGA	0.0916
AAGGTACC	-0.0364
GCGAACGA	0.397

Sequence	PBM E-score
AAGTACGT	0.171
ATCCGTTA	0.177
AAGCGGTA	0.145
AACGCCGC	-0.00584
GCGCTTAA	0.0179
GGGTCGGA	0.135
AACGCTTG	-0.121
AGTACTAT	0.0505
GACGAACC	0.0132
GGAGCGAC	0.339
ACAGTAAT	-0.0196
ATTTTACC	0.06
CAAACGAG	0.463
CACCGGAC	0.112
GATACGTA	0.253
GACCTACA	-0.18
ATAGGAAA	-0.0768
CTAGCGGC	-0.29
AGAACCCA	-0.131
CGTTTAAA	0.453
CTACGGGC	-0.0464
AGGCAACT	-0.02
AGCAATAG	-0.0955
CGCGGCTA	0.0813
TCGAGGAA	0.101

Sequence	PBM E-score
AGTAAACG	0.427
CTCGGTTC	0.265
GCCTCGCA	0.205
AAGGACAC	-0.168
GGTTACCA	0.0711
ACTATACA	0.108
CCATGAGA	-0.118
GCGGCTAA	-0.034
AGTTACGC	0.071
CGAACGGA	0.24
ATGAGAGG	-0.151
CTTAACGA	0.432
TCGGGTCA	0.241
AGTTCCAG	-0.172
AGCTCGTC	0.0121
ACAACGAG	0.288
CGATATGC	0.188
GACGATCA	-0.0466
CGCAAGCG	0.142
CACGAAGC	0.0604
AACCGTAT	0.341
CACGTATG	0.0729
GATCGATC	0.171
CGACGACC	0.154
AGATACGG	0.28

Sequence	PBM E-score
AATTTACG	0.303
GACGCCCC	-0.0249
ATTTGGCC	-0.258
CGAACCCA	0.167
AGCGTCCC	-0.145
AACATACT	0.0945
ACGGGGAC	0.0581
CCTAAACC	-0.00691
ATGATGAC	-0.0358
ACGGTAGC	-0.00152
ATTATACC	0.104
GCGTATAA	0.394
CTGTCCCA	-0.11
CTTCGTAA	0.413
CCGTATGC	0.268
GACCGCGC	0.0551
CACTGGGG	-0.267
AATAAACG	0.41
ATTAAACA	-0.163
CACGTAAC	-0.149
TACTCACA	-0.0537
GCGAGCGA	0.31
CAACGATA	0.263
GGTTTACA	-0.0503
CGTAAACG	0.444

Sequence	PBM E-score
AAACGGCG	0.391
GACGTTCA	0.0272
CTCGGTTA	0.383
GGCACCGA	-0.0384
ATACGGCC	0.388
GGTCGCAC	0.228
ATTTACGC	0.0401
AACGAGCA	0.46
ACGTATGA	0.17
CACATACG	0.335
GTGAACAA	0.198
AGACCGCA	-0.0494
ATCCGTAC	0.363
ATGAACGG	0.262
ACACGGCG	-0.0862
AGCATCGG	-0.0521
ACACGGTA	0.108
AACGATGA	0.386
ACAGCACC	-0.276
AGCTGCGG	-0.00448
ACCGGACA	-0.108
CGGTACGA	0.492
GACGAATC	0.106
AAGGTACT	0.0334
GATCGGGA	0.0412

Sequence	PBM E-score
ATTACGAC	0.367
CGAGCAAC	0.168
GCCGTACC	0.441
ACCAATGA	-0.061
ACTGCTGA	-0.19
CCGTACCC	0.433
AGCGTATG	0.136
CGATCGTC	0.104
CGCGGATA	0.188
GGATCGTA	0.434
ACAATCCT	-0.0917
CAGGCACG	-0.112
AGATCGAA	-0.0769
TGTTTAAA	-0.172
ACGGTACC	0.206
CAATGGGC	-0.209
ACGTATAC	0.381
ACGCTGCA	-0.0508
AAGCCGAA	-0.0177
GGTACAAA	-0.0856
AGGTCGTA	0.458
AATTCGTA	0.441
AGACGATA	0.143
